Here are results for ten molecules from ChEMBL document CHEMBL3988442, “University of Dundee, Small-Polar-MMV Screening Library” (2021).

Holding throughout (set-up): scale not given: direction of the effect not stated beside the values
Assay [1] has as its target Protein translocase subunit SecA (Escherichia coli (strain K12)) (UniProt P10408). The assay can be described thus: Assay to Identify E. coli SecA ATPase Inhibitors. Format: functional. As to conditions: 30 µM.
The target in assay [2] is T1, Ubiquitin-activating enzyme e1, putative (Leishmania donovani (strain BPK282A1)) (UniProt E9BSI1).
T1 sequence (whole entry): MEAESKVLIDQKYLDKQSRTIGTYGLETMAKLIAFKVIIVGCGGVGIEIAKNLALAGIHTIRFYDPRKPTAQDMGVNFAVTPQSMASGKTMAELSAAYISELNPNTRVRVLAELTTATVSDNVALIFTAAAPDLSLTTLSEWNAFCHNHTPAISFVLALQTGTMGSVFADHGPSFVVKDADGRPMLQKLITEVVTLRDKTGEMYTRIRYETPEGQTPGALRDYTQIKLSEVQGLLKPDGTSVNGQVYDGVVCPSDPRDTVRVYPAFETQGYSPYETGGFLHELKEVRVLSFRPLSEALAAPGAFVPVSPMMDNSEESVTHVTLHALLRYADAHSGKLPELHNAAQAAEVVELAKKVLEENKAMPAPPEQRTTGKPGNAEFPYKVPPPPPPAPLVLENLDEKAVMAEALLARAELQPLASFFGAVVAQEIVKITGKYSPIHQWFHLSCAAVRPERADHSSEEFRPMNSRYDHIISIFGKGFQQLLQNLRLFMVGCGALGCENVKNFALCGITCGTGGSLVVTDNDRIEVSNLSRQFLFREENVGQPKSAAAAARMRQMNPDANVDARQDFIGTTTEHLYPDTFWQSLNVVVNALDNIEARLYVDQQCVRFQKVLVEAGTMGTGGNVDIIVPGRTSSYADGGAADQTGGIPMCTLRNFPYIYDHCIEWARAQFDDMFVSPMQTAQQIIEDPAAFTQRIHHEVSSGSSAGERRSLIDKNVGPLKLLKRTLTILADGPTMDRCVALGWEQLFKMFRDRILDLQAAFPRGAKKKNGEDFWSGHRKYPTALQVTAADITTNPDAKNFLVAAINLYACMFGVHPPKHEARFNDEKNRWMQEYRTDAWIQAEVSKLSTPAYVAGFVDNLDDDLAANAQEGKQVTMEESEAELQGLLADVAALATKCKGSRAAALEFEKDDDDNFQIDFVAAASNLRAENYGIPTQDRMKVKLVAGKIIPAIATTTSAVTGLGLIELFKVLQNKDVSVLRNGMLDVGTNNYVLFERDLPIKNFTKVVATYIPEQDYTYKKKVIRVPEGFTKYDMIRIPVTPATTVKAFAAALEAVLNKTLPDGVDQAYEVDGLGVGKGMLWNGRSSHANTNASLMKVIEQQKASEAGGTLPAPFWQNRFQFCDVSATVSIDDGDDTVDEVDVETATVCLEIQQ
The assay can be described thus: Leishmania donovani Ubiquitin Activating Enzyme (LdE1). Format: functional. The following applies: 30 µM.

Assay [3] addresses AMP-activated protein kinase, AMPK (Homo sapiens) (UniProt P54646+O43741+P54619+Q9UGJ0+Q9Y478+Q13131+Q9UGI9). The assay can be described thus: AMP-dependent Kinase enzyme assay. An in vitro enzyme assay that detects ADP turnover that is directly proportional to AMPK activity. This uses naive AMPK that is activated during the assay with MK-8722. Format: functional. The following applies: 30 µM.

For assay [4], the target named is Sialic acid-binding Ig-like lectin 9 (Homo sapiens) (UniProt Q9Y336). The assay is described as follows: Hs-Siglec9 ALPHAscreen SOP 20170721. The following applies: 10 µM.
The test system of assay [5] is Trypanosoma cruzi. The assay is described as follows: Trypanosoma cruzi phosphomannomutase and mannose-1-phosphate guanylyltransferase assay. The following applies: 10 µM. Format: functional.
The target in assay [6] is T2, Arginase-2, mitochondrial (Homo sapiens) (UniProt P78540).
T2 sequence (whole entry): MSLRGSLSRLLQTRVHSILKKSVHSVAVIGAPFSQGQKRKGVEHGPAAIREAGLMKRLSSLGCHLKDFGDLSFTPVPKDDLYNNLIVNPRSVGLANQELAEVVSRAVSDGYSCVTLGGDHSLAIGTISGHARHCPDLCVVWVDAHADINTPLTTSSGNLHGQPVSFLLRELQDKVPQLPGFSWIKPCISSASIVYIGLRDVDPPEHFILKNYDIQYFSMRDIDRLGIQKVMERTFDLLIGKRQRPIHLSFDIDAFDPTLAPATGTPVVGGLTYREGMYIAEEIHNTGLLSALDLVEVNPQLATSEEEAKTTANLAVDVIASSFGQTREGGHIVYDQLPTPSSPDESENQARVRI
The assay can be described thus: in vitro enzyme assay to detect the production of urea directly proportional to the activity of Arginase II. Further: in the data most compounds retested in dose-response had high values. Format: functional. As to conditions: 33.3 µM.

Assay [7] has as its target T3, Proteasome subunit beta (Trypanosoma cruzi) (UniProt O96673).
T3 sequence (whole entry): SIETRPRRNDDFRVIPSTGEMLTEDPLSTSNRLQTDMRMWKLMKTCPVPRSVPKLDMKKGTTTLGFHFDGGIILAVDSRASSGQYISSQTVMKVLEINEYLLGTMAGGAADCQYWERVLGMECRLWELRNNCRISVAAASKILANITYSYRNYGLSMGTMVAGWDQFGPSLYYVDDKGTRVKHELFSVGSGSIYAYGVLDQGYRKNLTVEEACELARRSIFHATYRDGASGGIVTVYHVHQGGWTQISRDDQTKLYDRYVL
The assay can be described thus: Trypanosoma cruzi proteasome chymotrypsin-like activity (TcProtChymo) assay. Further: in the data most compounds retested in dose-response had high values. The following applies: 9.37 µM. Format: functional.

The species named for assay [8] is Homo sapiens. The assay is described as follows: To identify inhibition of the IFN signalling (Jak-Stat) pathway via expression of an eGFP reporter gene under the control of an IFN-stimulated response element (ISRE) containing MxA promoter. Format: functional. As to conditions: 30 µM. On the technique in general: In a reporter assay the amount or activity of a reporter protein is the signal.

For assay [9], the target named is T4, Tyrosyl-tRNA synthetase, putative (Trypanosoma cruzi (strain CL Brener)) (UniProt Q4DSP6).
T4 sequence (whole entry): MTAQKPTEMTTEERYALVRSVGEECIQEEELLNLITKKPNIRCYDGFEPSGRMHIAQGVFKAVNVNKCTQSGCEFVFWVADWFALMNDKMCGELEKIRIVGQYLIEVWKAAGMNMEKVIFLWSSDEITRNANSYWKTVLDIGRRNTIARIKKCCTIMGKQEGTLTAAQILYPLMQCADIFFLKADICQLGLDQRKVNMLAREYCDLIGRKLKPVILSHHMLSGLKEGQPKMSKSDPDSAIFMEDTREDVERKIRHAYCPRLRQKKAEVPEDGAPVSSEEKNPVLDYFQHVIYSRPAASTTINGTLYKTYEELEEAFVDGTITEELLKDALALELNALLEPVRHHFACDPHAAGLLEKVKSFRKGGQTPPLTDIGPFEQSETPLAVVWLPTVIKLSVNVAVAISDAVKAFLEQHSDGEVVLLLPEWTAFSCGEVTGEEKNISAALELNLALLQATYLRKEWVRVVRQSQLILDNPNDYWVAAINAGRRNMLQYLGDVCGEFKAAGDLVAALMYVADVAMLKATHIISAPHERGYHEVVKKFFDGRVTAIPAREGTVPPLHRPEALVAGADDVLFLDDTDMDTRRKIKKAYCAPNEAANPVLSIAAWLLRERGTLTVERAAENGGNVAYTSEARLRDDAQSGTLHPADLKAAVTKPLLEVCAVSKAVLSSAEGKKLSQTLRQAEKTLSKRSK
The assay is described as follows: Trypanosoma cruzi tyrosyl tRNA synthetase (TcYRS) _High Tyrosine SOP. Further: in the data most compounds retested in dose-response had high values. Format: functional. The following applies: 30 µM.

Assay [10] deals with T4, Tyrosyl-tRNA synthetase, putative (Trypanosoma cruzi (strain CL Brener)). The assay is described as follows: Trypanosoma cruzi tyrosyl tRNA synthetase (TcYRS) SOP. As to conditions: 30 µM. Format: functional.
The target in assay [11] is Chromo domain-containing protein 1 (Saccharomyces cerevisiae (strain ATCC 204508 / S288c) (Baker's yeast)) (UniProt P32657). The assay can be described thus: ScCHD-1 Enzyme Inhibition Assay. Further: in the data most compounds retested in dose-response had high values. Format: functional. As to conditions: 30 µM.

For some assays here: Measured potencies and affinities stand elsewhere.

Chain of Protein translocase subunit SecA (Escherichia coli (strain K12)) (P10408 whole entry): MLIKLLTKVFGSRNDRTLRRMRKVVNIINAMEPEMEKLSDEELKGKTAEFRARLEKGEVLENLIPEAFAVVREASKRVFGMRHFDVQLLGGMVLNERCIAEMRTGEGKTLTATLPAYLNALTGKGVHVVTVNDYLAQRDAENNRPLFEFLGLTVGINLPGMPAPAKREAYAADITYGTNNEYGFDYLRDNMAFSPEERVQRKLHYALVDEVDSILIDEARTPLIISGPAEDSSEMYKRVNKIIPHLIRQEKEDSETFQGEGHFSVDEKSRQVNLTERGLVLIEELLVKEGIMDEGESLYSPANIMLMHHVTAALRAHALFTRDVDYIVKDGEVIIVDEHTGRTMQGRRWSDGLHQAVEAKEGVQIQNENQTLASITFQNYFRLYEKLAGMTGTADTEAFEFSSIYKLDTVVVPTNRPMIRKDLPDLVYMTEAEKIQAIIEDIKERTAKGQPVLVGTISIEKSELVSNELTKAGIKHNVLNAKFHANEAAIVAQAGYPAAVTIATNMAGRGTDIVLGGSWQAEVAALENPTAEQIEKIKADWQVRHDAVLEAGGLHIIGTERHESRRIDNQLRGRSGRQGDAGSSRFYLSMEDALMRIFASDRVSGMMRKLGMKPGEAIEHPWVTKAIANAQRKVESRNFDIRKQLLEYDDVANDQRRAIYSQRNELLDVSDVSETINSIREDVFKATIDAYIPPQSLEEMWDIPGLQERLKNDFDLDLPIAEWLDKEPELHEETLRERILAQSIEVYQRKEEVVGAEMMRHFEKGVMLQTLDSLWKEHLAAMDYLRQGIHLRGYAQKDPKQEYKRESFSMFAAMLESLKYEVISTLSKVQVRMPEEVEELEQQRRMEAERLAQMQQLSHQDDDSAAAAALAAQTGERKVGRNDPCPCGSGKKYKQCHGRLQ
Chain of Chromo domain-containing protein 1 (Saccharomyces cerevisiae (strain ATCC 204508 / S288c) (Baker's yeast)) (P32657 whole entry, the tested form may be a part): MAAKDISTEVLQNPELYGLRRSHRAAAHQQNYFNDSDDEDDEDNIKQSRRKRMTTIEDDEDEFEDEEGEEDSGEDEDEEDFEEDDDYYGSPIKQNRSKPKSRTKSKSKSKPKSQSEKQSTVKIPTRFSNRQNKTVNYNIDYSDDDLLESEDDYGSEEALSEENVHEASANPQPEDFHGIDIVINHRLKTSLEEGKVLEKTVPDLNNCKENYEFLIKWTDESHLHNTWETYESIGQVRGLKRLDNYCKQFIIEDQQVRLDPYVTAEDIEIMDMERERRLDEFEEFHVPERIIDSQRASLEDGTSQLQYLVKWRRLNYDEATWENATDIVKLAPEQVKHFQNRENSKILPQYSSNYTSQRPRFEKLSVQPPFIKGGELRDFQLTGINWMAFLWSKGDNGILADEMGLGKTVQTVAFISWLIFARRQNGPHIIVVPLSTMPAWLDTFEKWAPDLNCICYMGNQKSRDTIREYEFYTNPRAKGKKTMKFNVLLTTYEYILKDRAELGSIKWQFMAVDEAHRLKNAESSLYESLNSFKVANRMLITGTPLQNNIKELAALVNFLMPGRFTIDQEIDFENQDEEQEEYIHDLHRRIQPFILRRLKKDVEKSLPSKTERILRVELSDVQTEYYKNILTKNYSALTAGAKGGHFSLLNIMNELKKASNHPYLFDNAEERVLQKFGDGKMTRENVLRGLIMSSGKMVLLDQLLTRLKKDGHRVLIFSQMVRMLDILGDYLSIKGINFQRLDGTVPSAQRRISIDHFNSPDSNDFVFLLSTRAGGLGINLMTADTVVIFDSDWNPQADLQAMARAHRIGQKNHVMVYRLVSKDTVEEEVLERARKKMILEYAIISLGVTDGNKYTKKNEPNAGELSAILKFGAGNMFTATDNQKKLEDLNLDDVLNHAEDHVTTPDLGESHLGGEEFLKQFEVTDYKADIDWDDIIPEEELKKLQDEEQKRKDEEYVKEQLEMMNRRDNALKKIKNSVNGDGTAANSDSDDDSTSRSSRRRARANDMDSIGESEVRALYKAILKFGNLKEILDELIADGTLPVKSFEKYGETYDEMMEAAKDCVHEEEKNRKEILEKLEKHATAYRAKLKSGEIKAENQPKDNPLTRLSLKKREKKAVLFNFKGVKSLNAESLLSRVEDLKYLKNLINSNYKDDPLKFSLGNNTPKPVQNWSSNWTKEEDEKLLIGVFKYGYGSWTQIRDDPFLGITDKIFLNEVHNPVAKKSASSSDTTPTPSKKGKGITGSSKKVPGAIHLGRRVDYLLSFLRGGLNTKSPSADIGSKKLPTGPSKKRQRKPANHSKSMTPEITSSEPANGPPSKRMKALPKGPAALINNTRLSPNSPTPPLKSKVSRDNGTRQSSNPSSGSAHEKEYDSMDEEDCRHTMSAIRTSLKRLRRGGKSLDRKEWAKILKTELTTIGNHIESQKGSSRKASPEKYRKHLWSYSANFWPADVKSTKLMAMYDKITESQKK
Chain of Sialic acid-binding Ig-like lectin 9 (Homo sapiens) (Q9Y336 whole entry): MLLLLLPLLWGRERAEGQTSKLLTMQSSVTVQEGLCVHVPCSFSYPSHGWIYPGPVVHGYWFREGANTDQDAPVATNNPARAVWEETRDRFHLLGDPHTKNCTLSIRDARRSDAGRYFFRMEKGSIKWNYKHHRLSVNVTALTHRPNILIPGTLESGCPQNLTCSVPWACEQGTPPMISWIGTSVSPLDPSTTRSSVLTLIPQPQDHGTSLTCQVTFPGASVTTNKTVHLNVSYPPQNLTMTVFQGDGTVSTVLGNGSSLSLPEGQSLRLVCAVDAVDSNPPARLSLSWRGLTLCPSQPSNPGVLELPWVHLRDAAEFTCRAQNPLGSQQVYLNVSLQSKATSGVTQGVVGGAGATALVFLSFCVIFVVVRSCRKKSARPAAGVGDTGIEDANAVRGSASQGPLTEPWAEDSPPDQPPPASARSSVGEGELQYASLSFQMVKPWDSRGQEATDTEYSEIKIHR

On to `CN1CCN(c2nc(O)c3c(-c4ccccn4)ccnc3n2)CC1`, for which the Percent Effect is -4.77% in assay [1]; 0% in [2]; 6.93% in assay [3]; 2.2% in [4]; -2.24% in assay [5]; -7.1% in assay [6]. For the same molecule, the Percent Effect in assay [7] is 18.1%; in assay [8], -16.4%; in assay [9], 6.38%; in [10], 10.4%; in [11], -7.72%.
For `OCCn1cc(CN2CCN(CCOc3ccccc3F)CC2)cn1`, the Percent Effect in assay [1] is -9.62%; in [2], 0%; in [3], 7.1%; in assay [4], 3.17%; in assay [5], -5.48%; in assay [6], 2.03%. In addition, the Percent Effect is 4.49% in assay [7]; 11.7% in assay [8]; -2.97% in assay [9]; -8.54% in assay [10]; 11.3% in assay [11].
On to `Cn1cc(C2CC(=O)NC23CCN(c2ncc(F)cn2)CC3)cn1` (stereo not given), for which the Percent Effect was 0.954% in assay [1]; 16% in [2]; 3.9% in [3]; 5.28% in assay [4]; -4.25% in [5]; -16.3% in assay [6]. The Percent Effect in [7] is 3.08%; in [8] it was 16.6%; in assay [9], 1.04%; in assay [10], 17.5%; in assay [11] it was -4.13%.
Consider `Cc1cc(NC(=O)NCc2ccccc2OC(F)F)n(C)n1`, for which the Percent Effect in assay [1] was 1.45%; in assay [2], 6.33%; in assay [3], 5.29%; in [4], -4.29%; in [5], -7.69%; in assay [6], 4.09%. Besides, the Percent Effect is 21.3% in [7]; 4.53% in assay [8]; 3.12% in assay [9]; 2.53% in assay [10]; -5.23% in assay [11].
As to `Cc1cn(-c2ccccc2)nc1NS(=O)(=O)c1cc(C(=O)O)cs1`, the Percent Effect in [1] was -9.57%; in assay [2] it was -5.48%; in [3], -4.37%; in assay [4], 14.1%; in assay [5], -2.15%; in assay [6] it was -0.455%. Moreover, the Percent Effect is 11.9% in assay [7]; 6.83% in [8]; -8.6% in assay [9]; -12.5% in [10]; -5.44% in [11].
Turning to `O=C1NCC2(CCCN(Cc3ccccc3F)C2)Oc2ccccc21` (stereo not given), the Percent Effect in assay [1] was 1.88%; in [2], 12.2%; in [3], 9.79%; in assay [4] it was -6.32%; in [5], -2.77%; in assay [6], 5.34%. The Percent Effect in assay [7] is 9.52%; in [8], 9.51%; in [9], 3.23%; in assay [10] it was 9.09%; in [11] it was -14.2%.
As to `CCOC[C@@H]1CCC[C@@]12CN(Cc1nccs1)CCO2`, the Percent Effect was 0.173% in assay [1]; 16% in assay [2]; -1.62% in assay [3]; -5.32% in assay [4]; 0.787% in assay [5]; 3.5% in [6]. Moreover, the Percent Effect in assay [7] is 17.4%; in assay [8] it was 10.8%; in assay [9], 7.45%; in assay [10], 19.2%; in assay [11] it was -7.27%.
Regarding `CCN1CCN(C2CCN(Cc3nc(-c4ccoc4)no3)CC2)C1=O`, the Percent Effect is -8.04% in [1]; 2.6% in [2]; 7.03% in assay [3]; -5.89% in assay [4]; -5.24% in assay [5]; 1.07% in assay [6]. Further, the Percent Effect in assay [7] was 0.676%; in assay [8] it was 23.7%; in [9], 1.94%; in assay [10] it was 0%; in assay [11], -2.83%.
Consider `Cc1cnc2c(S(=O)(=O)NCC3CCN(C4CC4)C3)cccc2c1` (stereo not given), for which the Percent Effect is -4.76% in [1]; -2.63% in [2]; -3.93% in [3]; -5.34% in [4]; 5.32% in [5]; -3.6% in [6]. For the same molecule, the Percent Effect in assay [7] was -7.53%; in assay [8], -27.5%; in assay [9], 11.3%; in [10], 6.17%; in assay [11] it was 6.25%.
For `Cn1ccnc1CNC1CCCN(Cc2noc(C3CC3)n2)C1` (stereo not given), the Percent Effect in [1] was -1.62%; in [2], 0%; in assay [3], -11.6%; in assay [4], 4.95%; in assay [5], 2.9%; in assay [6], 3.81%. The Percent Effect is 13.8% in assay [7]; 1.96% in assay [8]; 10.1% in [9]; 17.1% in [10]; -3.57% in assay [11].
